PubChem BioAssay (NCI)
Compounds without any hit were thinned out: in the full panel of roughly 83,000, 20% have a hit.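 Values shown are percent growth following 48 h exposure of cells in 96-well plates to a single concentration of compound; below 10 was considered active.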 Unmarked numbers belong to inactive results. The source made the active and inactive calls.

Tests used:
Assay in all cases: NCI-60 one-dose screen, 48 h (100 = growth as untreated, 0 = no growth, -100 = all killed)
Conditions in all cases: 10 µM unless noted
DU-145 prostate = system: DU-145 prostate
K-562 leukemia = system: K-562 leukemia
MALME-3M melanoma = system: MALME-3M melanoma
MDA-MB-231 breast = system: MDA-MB-231 breast
RXF 393 renal = system: RXF 393 renal
SF-268 CNS = system: SF-268 CNS
SF-295 CNS = system: SF-295 CNS
SF-539 CNS = system: SF-539 CNS
UACC-257 melanoma = system: UACC-257 melanoma
M14 melanoma = system: M14 melanoma
HCT-15 colon = system: HCT-15 colon
HT29 colon = system: HT29 colon
SNB-75 CNS = system: SNB-75 CNS
SNB-19 CNS = system: SNB-19 CNS
U251 CNS = system: U251 CNS
PC-3 prostate = system: PC-3 prostate
SK-MEL-5 melanoma = system: SK-MEL-5 melanoma
UACC-62 melanoma = system: UACC-62 melanoma
LOX IMVI melanoma = system: LOX IMVI melanoma
SK-MEL-28 melanoma = system: SK-MEL-28 melanoma

Compound	growth (DU-145 prostate)	growth (K-562 leukemia)	growth (MALME-3M melanoma)	growth (MDA-MB-231 breast) [%]	growth (RXF 393 renal)	growth (SF-268 CNS)	growth (SF-295 CNS) [%]	growth (SF-539 CNS)	growth (UACC-257 melanoma)	growth (M14 melanoma)	growth (HCT-15 colon)	growth (HT29 colon)	growth (SNB-75 CNS) [%]	growth (SNB-19 CNS) [%]	growth (U251 CNS)	growth (PC-3 prostate)	growth (SK-MEL-5 melanoma)	growth (UACC-62 melanoma)	growth (LOX IMVI melanoma)	growth (SK-MEL-28 melanoma)
N#Cc1ccc(O)c(C2=NCC(Cc3ccccc3)O2)c1 (stereo not given)	55.7%	26.5%	64.3%	77.6	62.4%	52.2%	31.2	68.7%	63.6%	45.4%	21.2%	72.6%	70.6	55.6	23.8%	35.3%	35.5%	42%	32.6%	80.2%
COc1ccc(Nc2ncccc2/C=C/C(=O)c2cc(OC)c(OC)c(OC)c2)cc1	6.98% (active)	-26.3% (active)	-5.45% (active)	17.3	-61% (active)	-33.2% (active)	17	-51.1% (active)	-89.7% (active)	-53.4% (active)	-57.2% (active)	-66.8% (active)	21.4	33.4	-95.8% (active)	-15.1% (active)	-25.8% (active)	-24% (active)	-63.6% (active)	-77% (active)
O=C1/C(=C/c2ccc(O)c(O)c2)COc2ccc(-c3ccccc3)cc21	26.5%	15.3%	41.2%	12.9	16.5%	49.4%	42.5	9.83% (active)	30.4%	45.9%	-31.2% (active)	15%	21.1	56.2	22.3%	19.9%	23.2%	-13.6% (active)	4.79% (active)	-11.5% (active)
Cn1cc(-c2csc(-c3cn(CCCN4CCOCC4)c4ccccc34)n2)c2cccnc21	97.9%	26.2%	108%	76.5	65.7%	91.7%	79.5	89.4%	89.3%	83.6%	55.5%	32.9%	82.6	90.8	64.3%	68%	64.6%	92.5%	79%	88.6%
COc1ccc(/C=C/C(c2cc(OC)c(OC)c(OC)c2)n2ccnc2)cc1O (stereo not given)	37.8%	13.6%	57.7%	53	33.1%	56.1%	16.6	23.1%	34.2%	18.6%	24.9%	71%	20	47.3	27.1%	25.3%	17%	36.4%	46.1%	58.9%
COc1ccc(N2CCN(C(=O)c3sc4nc(C)c(Br)c(C)c4c3N)CC2)cc1	104%	97.3%	-12.3% (active)	84.2	116%	89.1%	95.6	91.8%	99.7%	99.3%	102%	102%	76.6	98.9	87.4%	81.9%	93.4%	89.2%	93%	104%
CCn1cc(CNc2ccc(C(=O)Nc3cc4cc(OC)c(OC)cc4c(C)n3)cc2)cn1	67.2%	30.8%	54.6%	79.6	80.4%	60.6%	60.4	70.5%	56.2%	48.8%	26.3%	56.6%	65.2	84.1	65.2%	15.3%	10.3%	33.5%	46.1%	70.5%
C=C1C(=O)O[C@H]2[C@H]1CC/C(COC(=O)/C=C\C(=O)NCc1ccc(Cn3c(=O)sn(CCCCC)c3=O)cc1)=C\CC[C@@]1(C)O[C@@H]21	49.2%	12.6%	52.4%	71.4	74.9%	92.5%	101	78.7%	75.8%	43.9%	38.8%	41.3%	110	94.8	84.4%	81.9%	106%	70.1%	62.6%	91.1%
CSC1=Nc2c(c(C)c(-c3ccccc3)n2CCCC(=O)O)C2=NC(=O)C[C@H](C)N12	115%	101%	102%	138	106%	110%	106	85.5%	108%	102%	127%	94.1%	79.7	101	103%	97.6%	92.4%	107%	94.9%	105%
CO[C@H](C(=O)[C@@H](O)[C@@H](C)O)[C@@H]1Cc2cc3cc(O[C@H]4C[C@@H](O[C@H]5C[C@@H](O)[C@H](O)C(C)O5)[C@H](O)C(C)(O)O4)cc(O)c3c(O)c2C(=O)[C@H]1O[C@H]1C[C@@H](O[C@H]2C[C@@H](O[C@H]3C[C@@H](OC)[C@H](O)C(C)O3)[C@@H](O)C(C)O2)[C@H](O)C(C)O1 (stereo not given in full)	17.5%	29.9%	-11.4% (active)	25.1	-35.1% (active)	34.8%	14.4	9.92% (active)	-16% (active)	34.2%	92.8%	11.3%	24.5	24.4	6.61% (active)	26.3%	-56.8% (active)	-39.5% (active)	2.79% (active)	3.39% (active)
NC(N)=NS(=O)(=O)c1ccc(NC2=C(I)C(=O)c3ncccc3C2=O)cc1	105%	94.2%	103%	92.7	108%	90.5%	103	97.4%	97.1%	111%	103%	106%	67.9	98.7	110%	92.1%	97.9%	94.2%	95%	135%
O=C1Nc2c(C(=O)O)cccc2/C1=N/c1n[nH]c(=S)s1	98.5%	41.3%	105%	86.2	112%	83.3%	94.7	91.9%	99.6%	90.9%	88.8%	105%	98.8	95.1	84.9%	84.2%	102%	49.6%	61.2%	107%
CCOC(=O)c1c(C)nc2c(c1N)/C(=C/c1ccc(OC)cc1)C(=O)N2Cc1ccccc1	60.7%	46.5%	64.5%	57.8	71.4%	62.3%	68.7	87.5%	49.6%	71.3%	41%	34%	73.3	77.7	50.7%	58.4%	61.8%	48.8%	55.6%	78.5%
NS(=O)(=O)c1ccc(NC(=O)/C(=C\c2ccc(Cl)cc2Cl)NC(=O)c2ccccc2)cc1	109%	88.2%	93.2%	105	96%	94.5%	104	95.7%	102%	102%	110%	103%	81.4	95.6	97.1%	89.4%	90.2%	74.9%	96.2%	110%
